Source: PubChem BioAssay
“And” between values parts separate entries of the source, which are not always exact repeats. Equal entries are not always repeated. The source made the active and inactive calls. Unless noted, the rule behind the calls is not given here.

How the values were obtained:
[1] = system: Aerobactin synthetase IucA (Klebsiella pneumoniae); assay: inhibition of K. pneumoniae IucA enzyme – biochemical, Tocris library, absorbance (AID 1345561); settings: purified IucA enzyme assay, absorbance (OD) read-out; stronger effect = lower value;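 tested at 8 µM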;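 note: 100% = enzyme without compound and 0% = no enzyme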
[2] = viability loss with induced miR-34 in A549 – imaging, A549 dox-inducible miR-34, nuclei and caspase counts, primary screen (AID 1347080;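 active = compounds whose cell count with miR-34 switched on is under 0.7 times the count with it off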); settings: A549 miR-34 inducible, Hoechst nuclei count, 48 h
[3] = chitosan synthesis blockers in C. neoformans – flow cytometry, Cibacron Brilliant Red staining (AID 1347148); settings: Cryptococcus neoformans chitosan, stronger effect = lower value; at 10 µM unless noted;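 note: compound exposure lasted three days at 37 degrees C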
[4] = galactose survival enhancers in mitochondrial complex I cybrids – cell-based, galactose medium, ATP luminescence, primary screen (AID 1645843;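 active = z-score of at least 1.8 in each of two replicates, scored against plate mean and spread of sample wells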;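 note: positive z means more ATP and so rescue of galactose-driven cybrid death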); settings: complex I mutant cybrid cells, 72 h, stronger effect = higher value
[5] = compounds altering circadian rhythm period length – cell-based, LOPAC library, luminescence reporter (AID 2774); settings: circadian reporter cells, at 7 µM, actives lie on both sides;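 note: values are relative to mean of DMSO wells on each plate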
[6] = compounds altering viability of human ES cells (AID 493140); settings: human embryonic stem cell survival screen; stronger effect = higher value;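 note: cells exposed to compounds for four days before counting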
[7] = system: Hepatitis C virus NS3 helicase; assay: blockers of NS3h binding to ssDNA – biochemical, fluorescence polarization, LOPAC1280 library, primary screen (AID 687035; in the data active = inhibition above about 37%); settings: Purified HCV NS3 helicase, Cy5-dT15 ssDNA binding fluorescence polarization; stronger effect = higher value; concentration not given here
[8] = compounds altering Cy5-DNA-NS3h complex signal – biochemical, LOPAC1280, artefact control for HCV NS3 helicase inhibitor project (AID 687037); settings: Cy5-DNA-NS3h complex fluorescence interference counterscreen
[9] = blockers of cellular phospholipid synthesis – cell-based, LOPAC library, screen 4, primary screen (AID 1347384); settings: animal cells, phospholipid biosynthesis inhibition screen; at 10 µM
[10] = MELAS cybrid and Rieske KO viability enhancers – cell-based, MELAS cybrids, Rieske KO mouse fibroblasts, CellTiter-Glo, primary screen (AID 1508586;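 active = mean z-score across replicates of 1.96 or higher in either the MELAS or the Rieske mutant cell line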;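 note: z relative to plate mean and SD of compound and empty wells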); settings: low glucose
[11] = stronger effect = lower value, cell number ratio, induced over uninduced
[12] = measured here: relative caspase fold change +Dox/-Dox
[13] = measured here: total cells with miR-34 induction, stronger effect = lower value
[14] = measured here: total cells without miR-34 induction

Structure (SMILES): O=C(NCCCCCCNC(=O)ON=C1CCCCC1)ON=C1CCCCC1
- remaining activity [1]: 126% (inactive)
- fold change [2, 11]: 0.722 (inactive) and 0.829 (inactive)
- fold change [2, 12]: 1.07 and 1.04
- cell count [2, 13]: 3570 and 6850
- cell count [2, 14]: 4940 and 8260
- fold fluorescence [3]: 7.89 [at 126.7 µM] (inactive)
- z-score [4]: -0.255 (inactive)

Structure (SMILES): O=C1CCc2c(ccc3ccccc23)O1
- remaining activity [1]: 100% (inactive)
- fold change [2, 11]: 0.939 (inactive) and 0.91 (inactive)
- fold change [2, 12]: 0.854 and 0.797
- cell count [2, 13]: 5380 and 8760
- cell count [2, 14]: 5730 and 9620
- fold fluorescence [3]: 3.79 [at 252.2 µM] (inactive)
- z-score [4]: -0.32 (inactive)

Structure (SMILES): O=S(=O)(c1cccc2c(Cl)cccc12)N1CCCNCC1
- period change [5]: 0.09 h (inactive)
- survival [6]: 62 (inactive)
- inhibition [7]: -2% (inactive)
- fluorescence ratio (interference) [8]: 1 (inactive)
- remaining activity [1]: 97.3% (inactive)
- fold change [2, 11]: 1.19 (inactive) and 0.923 (inactive) and 0.938 (inactive)
- fold change [2, 12]: 1.59 and 1.07 and 1
- cell count [2, 13]: 6430 and 3010 and 7700
- cell count [2, 14]: 5390 and 3260 and 8210
- fold fluorescence [3]: 11.9 [at 153.9 µM] (inactive)
- outcome [9]: inactive
- z-score [4]: -0.995 (inactive) and -0.78 (inactive)

Structure (SMILES): S=C(S)OC1CC2CC1C1CCCC21 (centres undefined)
- period change [5]: -0.18 h (inactive)
- inhibition [7]: -2% (inactive)
- fluorescence ratio (interference) [8]: 1 (inactive)
- remaining activity [1]: 120% (inactive)
- fold change [2, 11]: 0.999 (inactive) and 0.847 (inactive) and 0.975 (inactive)
- fold change [2, 12]: 0.874 and 0.927 and 0.9
- cell count [2, 13]: 10600 and 4560 and 8830
- cell count [2, 14]: 10600 and 5380 and 9060
- fold fluorescence [3]: 5.66 [at 187.6 µM] (inactive)
- outcome [9]: inactive
- z-score [4]: -0.025 (inactive) and -0.095 (inactive)

Structure (SMILES): CCSC(=N)N
- period change [5]: 0.115 h (inactive)
- inhibition [7]: -2% (inactive)
- fluorescence ratio (interference) [8]: 1 (inactive)
- remaining activity [1]: 116% (inactive)
- fold change [2, 11]: 1.03 (inactive) and 0.939 (inactive) and 0.949 (inactive)
- fold change [2, 12]: 0.74 and 0.98 and 1.59
- cell count [2, 13]: 10300 and 5940 and 9910
- cell count [2, 14]: 10000 and 6330 and 10400
- outcome [9]: inactive
- z-score [4]: 0.125 (inactive) and 0.13 (inactive)

Structure (SMILES): CCCCCCCCCCCCCCCC(=O)OC(CC(=O)O)C[N+](C)(C)C (centres undefined)
- period change [5]: 0.01 h (inactive)
- survival [6]: 103 (inactive)
- inhibition [7]: -4% (inactive)
- fluorescence ratio (interference) [8]: 1 (inactive)
- remaining activity [1]: 122% (inactive)
- fold change [2, 11]: 1.09 (inactive) and 1.01 (inactive)
- fold change [2, 12]: 0.674 and 0.826
- cell count [2, 13]: 6530 and 7890
- cell count [2, 14]: 5960 and 7780
- outcome [9]: inactive
- z-score [4]: -1.29 (inactive) and -1.24 (inactive)

Structure (SMILES): NS(=O)(=O)C#Cc1ccccc1
- inhibition [7]: 0% (inactive)
- fluorescence ratio (interference) [8]: 1 (inactive)
- remaining activity [1]: 110% (inactive)
- fold change [2, 11]: 1.19 (inactive) and 0.967 (inactive) and 1.13 (inactive)
- fold change [2, 12]: 1.2 and 0.467 and 1.12
- cell count [2, 13]: 3660 and 6510 and 3430
- cell count [2, 14]: 3080 and 6730 and 3020
- outcome [9]: inactive
- z-score ([10]; MELAS cybrid survival, CellTiter-Glo 48 h, stronger effect = higher value): -0.62 (inactive)
- z-score ([10]; Rieske KO mouse fibroblast survival, CellTiter-Glo 72 h): -0.117
- z-score [4]: -1.27 (inactive) and -0.695 (inactive)
